For test [1], the target named is Cytochrome P450 1A2 (Homo sapiens) (UniProt P05177). Put plainly: p450-cyp1a2 (AID 410). Note: potency is the fitted concentration of half-maximal effect. The procedure, abridged: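 20nM CYP1A2 with 100uM Luciferin-ME (at Km) in 100mM KPO4; compound preincubated 10 min, NADPH regeneration added, 60 min at room temperature. Luciferin quantified by luminescence after detection reagent; normalized to 57 uM furafylline.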
For test [2], the target named is Glucocorticoid receptor (Homo sapiens) (UniProt P04150). As to the kind of experiment: GR-EFC Redistribution (AID 451). Note: potency is the fitted concentration of half-maximal effect. Conditions: CHO-K1 GR-EFC translocation, beta-gal luminescence, 2 h. The method in brief: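 CHO-K1 cells expressing nuclear EA and GR-ED fragments of b-gal; compounds titrated up to 46 uM final, 2 h at 37 C. GR nuclear translocation read as complemented b-gal luminescence after 1 h RT detection.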
Sequence of Glucocorticoid receptor (Homo sapiens) (P04150 whole entry, looked up, the tested form may be a part): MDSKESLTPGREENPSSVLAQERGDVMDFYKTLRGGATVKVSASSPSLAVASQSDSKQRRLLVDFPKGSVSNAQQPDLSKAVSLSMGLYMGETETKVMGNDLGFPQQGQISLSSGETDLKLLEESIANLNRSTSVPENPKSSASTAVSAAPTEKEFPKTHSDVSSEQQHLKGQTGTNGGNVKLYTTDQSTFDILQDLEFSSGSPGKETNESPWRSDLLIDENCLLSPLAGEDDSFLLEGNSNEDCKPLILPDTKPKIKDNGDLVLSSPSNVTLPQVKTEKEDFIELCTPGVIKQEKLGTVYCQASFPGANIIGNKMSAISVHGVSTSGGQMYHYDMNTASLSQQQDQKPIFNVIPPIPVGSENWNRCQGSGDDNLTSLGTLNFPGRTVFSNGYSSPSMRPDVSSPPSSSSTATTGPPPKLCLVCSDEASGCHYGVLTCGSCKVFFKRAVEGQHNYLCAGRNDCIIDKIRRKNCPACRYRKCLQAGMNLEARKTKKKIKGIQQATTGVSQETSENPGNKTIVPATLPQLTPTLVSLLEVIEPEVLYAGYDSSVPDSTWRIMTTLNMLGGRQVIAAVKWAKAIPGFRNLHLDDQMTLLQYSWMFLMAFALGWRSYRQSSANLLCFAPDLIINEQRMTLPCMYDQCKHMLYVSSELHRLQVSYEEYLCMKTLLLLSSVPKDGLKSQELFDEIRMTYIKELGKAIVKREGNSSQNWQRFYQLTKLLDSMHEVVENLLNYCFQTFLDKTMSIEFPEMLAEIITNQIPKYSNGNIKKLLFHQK

Test [3] addresses Mitogen-activated protein kinase 10 (Mus musculus) (UniProt Q61831). Put plainly: JNK3 AlphaScreen Assay (AID 530; active = well fitted curve in either direction with a large enough effect, not every such curve was filed as active;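 note: kinase came from lysate of stimulated human HepG2 cells; signal reports phosphorylation of biotinylated GST-cJun 1-79 at Ser73 with 10 µM ATP; % is set by controls: 0 for no effect and ±100 for the full control effect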). The procedure, abridged: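 Pre-activated (IL-1β/TNFα) JNK3 in HepG2 lysates phosphorylates biotin-GST-cJun(1-79), 10 uM ATP; anti-phospho-cJun(Ser73) AlphaScreen read at room temperature, pH 7.6 Tris buffer. Compounds pre-incubated 15 min as titrations.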
The target of test [4] is Cytochrome P450 3A4 (Homo sapiens) (UniProt P08684). As to the kind of experiment: qHTS Assay for Inhibitors and Substrates of Cytochrome P450 3A4 (AID 884; active = well fitted curve in the direction sought with a large enough effect; an effect the other way counts as inactive or inconclusive; note: potency is the fitted concentration of half-maximal effect; nearly all actives have a fitted effect of over 50% in size). The procedure, abridged: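 20 nM human CYP3A4 with 25 uM Luciferin-PPXE (at KM) in 200 mM KPO4, preincubated 10 min with compound; NADPH regeneration started a 60 min RT reaction. Luciferin detected by luminescence, normalized to 57 uM ketoconazole as full inhibition.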
Sequence of Cytochrome P450 3A4 (Homo sapiens) (P08684 whole entry, looked up): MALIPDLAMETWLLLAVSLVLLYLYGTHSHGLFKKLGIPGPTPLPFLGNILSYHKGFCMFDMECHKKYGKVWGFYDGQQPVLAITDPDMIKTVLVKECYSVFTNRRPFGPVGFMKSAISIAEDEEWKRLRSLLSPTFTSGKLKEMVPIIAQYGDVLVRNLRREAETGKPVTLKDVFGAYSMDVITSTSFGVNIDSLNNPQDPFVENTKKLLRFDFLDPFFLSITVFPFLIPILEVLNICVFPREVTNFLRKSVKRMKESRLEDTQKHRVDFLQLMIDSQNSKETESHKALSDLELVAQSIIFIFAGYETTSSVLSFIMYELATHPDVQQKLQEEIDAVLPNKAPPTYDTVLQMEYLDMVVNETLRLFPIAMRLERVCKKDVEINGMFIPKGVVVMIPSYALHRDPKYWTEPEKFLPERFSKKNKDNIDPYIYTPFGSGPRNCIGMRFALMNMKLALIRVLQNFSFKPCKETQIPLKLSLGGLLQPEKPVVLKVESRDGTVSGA
(In qHTS, concentration-response curves come from the screen itself.)

Test [5] shares this target. As to the kind of experiment: qHTS Assay for Activators of Cytochrome P450 3A4 (AID 885; active = well fitted curve in the direction sought with a large enough effect; an effect the other way counts as inactive or inconclusive; note: nearly all actives have a fitted effect of over 65% in size). The procedure, abridged:
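Human CYP3A4 (20 nM) with Luciferin-PPXE at 25 uM (its KM) in 200 mM KPO4; 10 min compound preincubation, then NADPH regeneration and 60 min reaction at RT. Luciferin read by luminescence; normalized to 57 uM ketoconazole full inhibition.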

Test [6] deals with Ubiquitin carboxyl-terminal hydrolase 1 (Homo sapiens) (UniProt O94782). Put plainly: Inhibitors of USP1/UAF1: Pilot qHTS (AID 504865; active = well fitted curve in the direction sought with a large enough effect; an effect the other way counts as inactive or inconclusive;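 note: rhodamine fluorescence freed from ubiquitin-rhodamine substrate followed over time; top concentration of the series differs between compounds; % is set by controls: 0 for no effect and ±100 for the full control effect; nearly all actives have a fitted effect of over 35% in size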). The method in brief:
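1nM USP1/UAF1 + cpd, 15 min RT; start w/ Ub-Rho 150nM final; kinetic FL 480/540 nm, 6 reads q60 s. Buffer 50mM HEPES pH 7.8, 0.5mM EDTA, 1mM TCEP, 0.01% Tween-20, 0.1 mg/ml BSA.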

In test [7] the target is DNA dC->dU-editing enzyme APOBEC-3G (Homo sapiens) (UniProt Q9HC16). As to the kind of experiment: qHTS for inhibitors of Vif-A3G interactions: Validation (AID 588379; active = well fitted curve in the direction sought with a large enough effect; an effect the other way counts as inactive or inconclusive; note: 0% is about no effect). The procedure, abridged: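 HeLa cells stably expressing Vif and A3G-eYFP, 700 cells/well, incubated overnight at 37 deg C, then exposed to compound overnight at 37 deg C. Inhibition of Vif-mediated degradation read as increased yellow fluorescence (Ex 488/Em 500-530) by laser-scanning cytometry.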
Sequence of DNA dC->dU-editing enzyme APOBEC-3G (Homo sapiens) (Q9HC16 whole entry, looked up): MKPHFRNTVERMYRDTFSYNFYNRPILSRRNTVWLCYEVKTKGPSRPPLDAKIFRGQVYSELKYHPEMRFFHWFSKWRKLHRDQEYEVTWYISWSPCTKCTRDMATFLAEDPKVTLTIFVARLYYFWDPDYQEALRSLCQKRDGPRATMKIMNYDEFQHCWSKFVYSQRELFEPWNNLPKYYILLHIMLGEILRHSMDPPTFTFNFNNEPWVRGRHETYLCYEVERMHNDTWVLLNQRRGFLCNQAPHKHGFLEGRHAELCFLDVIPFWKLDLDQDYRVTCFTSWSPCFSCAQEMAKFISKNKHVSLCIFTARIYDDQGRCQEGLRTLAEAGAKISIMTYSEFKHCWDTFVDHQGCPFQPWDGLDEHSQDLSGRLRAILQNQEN

Test [8] in a line: qHTS for Inhibitors of the Functional Ribonucleoprotein Complex (vRNP) of Lassa (LASV) Arenavirus: LASV Primary Screen - GLuc reporter signal (AID 1347082; calls by dose curve; tested in HEK293 reporter line; note: nearly all actives have a fitted effect of over 60% in size; note: potency is the fitted concentration of half-maximal effect; for activity change, negative = inhibition: % is set by controls: 0 for no effect and ±100 for the full control effect).
Test [9] is described as follows: qHTS for Inhibitors of the Functional Ribonucleoprotein Complex (vRNP) of Lassa (LASV) Arenavirus: Viability assay - alamar blue signal for LASV Primary Screen (AID 1347083; calls by dose curve; tested in HEK293 reporter line; note: nearly all actives have a fitted effect of over 80% in size; note: potency is the fitted concentration of half-maximal effect).
Test [10] in a line: qHTS for Inhibitors of the Functional Ribonucleoprotein Complex (vRNP) of Lymphocytic Choriomeningitis Arenaviruses (LCMV): Viability assay - alamar blue signal for LCMV Primary Screen (AID 1347085; calls by dose curve; tested in HEK293 reporter line; note: nearly all actives have a fitted effect of over 80% in size; note: potency is the fitted concentration of half-maximal effect).
The target of test [11] is Nucleoprotein (Lymphocytic choriomeningitis virus (strain Armstrong)) (UniProt P09992). As to the kind of experiment: qHTS for Inhibitors of the Functional Ribonucleoprotein Complex (vRNP) of Lymphocytic Choriomeningitis Arenaviruses (LCMV): LCMV Primary Screen - GLuc reporter signal (AID 1347086). For activity change, negative = inhibition: % is set by controls: 0 for no effect and ±100 for the full control effect. Note: nearly all actives have a fitted effect of over 70% in size. Note: potency is the fitted concentration of half-maximal effect.
Sequence of Nucleoprotein (Lymphocytic choriomeningitis virus (strain Armstrong)) (P09992 whole entry, looked up): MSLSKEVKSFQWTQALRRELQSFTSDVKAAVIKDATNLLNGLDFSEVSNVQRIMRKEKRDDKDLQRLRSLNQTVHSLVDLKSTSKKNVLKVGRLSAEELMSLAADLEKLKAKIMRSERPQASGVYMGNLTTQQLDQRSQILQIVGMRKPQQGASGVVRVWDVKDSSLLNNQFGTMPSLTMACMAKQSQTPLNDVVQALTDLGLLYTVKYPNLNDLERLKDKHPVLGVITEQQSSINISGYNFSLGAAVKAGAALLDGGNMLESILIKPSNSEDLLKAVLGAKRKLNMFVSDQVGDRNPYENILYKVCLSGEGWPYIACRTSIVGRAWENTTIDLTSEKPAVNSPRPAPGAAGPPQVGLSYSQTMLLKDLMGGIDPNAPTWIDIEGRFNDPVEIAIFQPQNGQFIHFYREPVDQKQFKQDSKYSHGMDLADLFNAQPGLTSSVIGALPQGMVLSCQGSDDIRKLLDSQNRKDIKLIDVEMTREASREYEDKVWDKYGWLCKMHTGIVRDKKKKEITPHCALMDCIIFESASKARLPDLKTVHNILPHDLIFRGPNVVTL
Test [12] is described as follows: Cell Viability qHTS for small molecule stabilizers of the endoplasmic reticulum resident proteome (AID 1508629; active = well fitted curve in the direction sought with a large enough effect; an effect the other way counts as inactive or inconclusive;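 note: human SH-SY5Y neuroblastoma cells carrying the GLuc-SERCaMP reporter; compound exposure about 46 h in total before the viability read; % is set by controls: 0 for no effect and ±100 for the full control effect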). As to conditions: cell viability counter-screen, 100 nM thapsigargin for final 4 h.
A short description of test [13]: Cytotoxicity counterscreen for inhibitors of SARS-CoV-2 cell entry (AID 1645845). Note: nearly all actives have a fitted effect of over 50% in size. The method in brief: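 HEK293-ACE2 cells (Expi293F stably expressing human ACE2) seeded overnight, then compound for 1 h plus 48 h at 37C. Viability as ATP content by luminescence; normalized to wells with cells and media-only wells.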
In general terms: Counterscreens check selectivity or assay interference.

Test [14] can be described thus: Primary qHTS to identify inhibitors of SARS-CoV-2 cell entry (AID 1645846). Note: nearly all actives have a fitted effect of over 45% in size. Conditions: activity change, negative = inhibition: at 57.1 µM (top of the series) unless noted. The procedure, abridged:
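HEK293-ACE2 (Expi293F, stable hACE2), 1500 cells/well, o/n 37C; cpd 23 nL pin, 1 h; MLV-PP w/ SARS-CoV-2-S (Wuhan-Hu-1, Δ19 C-term); 48 h 37C; Bright-Glo luminescence; normalized vs S-PP and bald PP.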

Inconclusive results are not listed. Calls of active or inactive are those of the source. Unless noted, calls come from the whole dose curve.

Sequence of Ubiquitin carboxyl-terminal hydrolase 1 (Homo sapiens) (O94782 whole entry, looked up): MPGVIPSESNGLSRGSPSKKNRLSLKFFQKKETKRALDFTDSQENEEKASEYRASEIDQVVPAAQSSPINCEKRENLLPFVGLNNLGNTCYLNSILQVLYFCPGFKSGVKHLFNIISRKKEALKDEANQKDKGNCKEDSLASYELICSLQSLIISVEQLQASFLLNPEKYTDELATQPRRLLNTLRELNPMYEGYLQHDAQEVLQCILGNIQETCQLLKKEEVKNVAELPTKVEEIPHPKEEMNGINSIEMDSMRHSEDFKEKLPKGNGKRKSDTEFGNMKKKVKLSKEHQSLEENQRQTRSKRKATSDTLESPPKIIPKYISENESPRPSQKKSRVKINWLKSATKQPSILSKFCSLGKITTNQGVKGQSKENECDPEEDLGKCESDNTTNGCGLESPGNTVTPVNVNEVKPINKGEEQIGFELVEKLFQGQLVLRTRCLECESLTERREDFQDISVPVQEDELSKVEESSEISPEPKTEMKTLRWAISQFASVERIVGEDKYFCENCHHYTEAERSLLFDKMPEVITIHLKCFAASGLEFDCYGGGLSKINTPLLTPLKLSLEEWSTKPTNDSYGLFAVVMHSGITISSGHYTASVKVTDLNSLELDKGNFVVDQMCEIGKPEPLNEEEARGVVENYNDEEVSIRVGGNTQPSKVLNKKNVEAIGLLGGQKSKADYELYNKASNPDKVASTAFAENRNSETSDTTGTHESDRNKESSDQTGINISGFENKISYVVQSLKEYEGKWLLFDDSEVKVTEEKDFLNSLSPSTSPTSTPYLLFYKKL
Sequence of Cytochrome P450 1A2 (Homo sapiens) (P05177 whole entry, looked up, the tested form may be a part): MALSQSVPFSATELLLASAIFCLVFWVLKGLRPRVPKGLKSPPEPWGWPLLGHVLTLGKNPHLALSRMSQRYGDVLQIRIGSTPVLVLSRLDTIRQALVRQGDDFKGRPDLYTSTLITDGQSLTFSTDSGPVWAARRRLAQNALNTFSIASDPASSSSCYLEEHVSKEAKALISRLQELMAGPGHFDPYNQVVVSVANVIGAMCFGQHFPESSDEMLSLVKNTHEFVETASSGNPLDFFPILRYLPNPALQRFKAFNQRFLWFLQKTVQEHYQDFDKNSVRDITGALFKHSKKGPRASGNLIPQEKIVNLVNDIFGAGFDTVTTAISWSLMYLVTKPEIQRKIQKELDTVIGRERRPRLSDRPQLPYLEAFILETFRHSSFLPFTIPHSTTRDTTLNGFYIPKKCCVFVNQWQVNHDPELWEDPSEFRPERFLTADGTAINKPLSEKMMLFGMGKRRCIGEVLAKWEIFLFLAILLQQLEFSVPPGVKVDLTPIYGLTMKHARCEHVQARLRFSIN

On to `CCCOc1ccc2[nH]cc(C3=CCNCC3)c2n1`, for which the Potency in test [1] was 0.126 µM (active); in test [2] it was > 46 µM (inactive); in [4] it was 2.51 µM (active). Also, the outcome in test [3] was inactive. Besides, the Potency result in test [5], in test [6], in [7], in test [8], in test [9] and in test [10] was “inactive” each time. Also, the Potency entry in test [11] was “inactive”. Besides, the max response in test [12] is 2.34% (inactive).
For the compound `CCCC1OC2C[C@@H]3[C@H]4CCC5=CC(=O)C=C[C@]5(C)[C@H]4C(O)C[C@]3(C)[C@]2(C(=O)CO)O1` (stereo not given in full), the Potency entry in test [8], in [9], in test [10], in test [11] and in test [13] was “inactive” throughout.
In the case of `CC(C)(C)OC(=O)CN(Cc1ccc(Cl)cc1)Cc1ccc([N+](=O)[O-])s1`, the Potency entry in test [8], in test [9], in test [10], in test [11] and in [13] was “inactive” in each case.
For the compound `CC(Oc1ccc(O)cc1)(P(=O)(O)O)P(=O)(O)O`, the Potency result in [8], in test [9], in test [10], in [11] and in [13] was “inactive” each time.
In the case of `Nc1nccc(-c2ccc3noc(-c4ccc(Cl)cc4)c3c2)n1`, the Potency in test [8] was 2.43 µM (active); in test [9], 7.69 µM (active); in test [10], 6.85 µM (active); in [11] it was 4.85 µM (active). For the same compound, the Potency result in [13] was “inactive”.
As to `C[C@H](O)[C@@H]1C(=O)N2C(C(=O)O)=C(S[C@@H]3CN[C@H](CNS(N)(=O)=O)C3)[C@@H](C)[C@@H]12`, the Potency result in [8], in test [9], in test [10], in test [11], in [13] and in test [14] was “inactive” each time.
For `Nc1nc2c(c(=O)[nH]1)N(C=O)[C@H](CNc1ccc(C(=O)N[C@@H](CCC(=O)O)C(=O)O)cc1)CN2`, the Potency entry in test [8], in test [9], in test [10], in test [11], in [13] and in [14] was “inactive” throughout.
For `COC(=O)C1C2CC3c4[nH]c5cc(OC)ccc5c4CCN3CC2CC(OC(=O)c2cc(OC)c(OC)c(OC)c2)C1OC` (stereo not given), the Potency result in [8], in test [9], in [10], in test [11] and in test [13] was “inactive” in each case.
With `CN(C[C@@H]1COCCO1)S(=O)(=O)Nc1ccc2ccc3ncc(-c4cnn(C)c4)cc3c(=O)c2c1`, the Potency result in test [8], in test [9], in test [10], in [11] and in test [13] was “inactive” throughout.
Consider `CC(=O)OC1C(C)OC(Oc2c(-c3ccc(O)cc3)oc3cc(O)cc(O)c3c2=O)C(O)C1OC(C)=O` (stereo not given), for which the Potency entry in [8], in [9], in test [10], in [11], in test [13] and in test [14] was “inactive” throughout.
With `CCOC(=O)C=C[C@H](C[C@@H]1CCNC1=O)NC(=O)[C@@H](CC(=O)[C@@H](NC(=O)c1cc(C)on1)C(C)C)Cc1ccc(F)cc1`, the Potency entry in [8], in [9], in test [10], in test [11] and in test [13] was “inactive” in each case.
For `O=C(O)CCCCC(CCSCc1ccccc1)SCc1ccccc1` (stereo not given), the Potency result in [8], in test [9], in test [10], in test [11] and in test [13] was “inactive” in each case. Further, the activity change, negative = inhibition in test [14] was -0.966%.
Take `COc1cccc2c(NCc3ccccc3)nc(-n3c(N)nc4ccccc43)nc12`: the Potency result in [8], in [9], in test [10], in test [11] and in [13] was “inactive” each time.
For `O=C(NCc1ccncc1)C12C[C@H]3C[C@@H](C1)CC(c1ccc(Cl)cc1)(C3)C2`, the Potency entry in test [8], in [9], in [10], in test [11] and in test [13] was “inactive” throughout.
As to `Nc1cccc(-c2cc3c(Oc4cccc(O)c4)ncnc3[nH]2)c1`, the Potency result in test [8], in test [11] and in [13] was “inactive” throughout. The Potency was 34.3 µM (active) in [9] and 30.6 µM (active) in test [10]. In test [14], the activity change, negative = inhibition was -8.51%.
For `CCc1c(O)cc(O)c(C(=O)c2ccc(OCCN3CCOCC3)c(OC)c2)c1CC(=O)N(CCOC)CCOC`, the Potency in test [8] was 12.2 µM (active); in test [9], 6.11 µM (active); in [10], 5.44 µM (active); in test [11], 3.43 µM (active). In test [13], the Potency result is “inactive”. In addition, in test [14], the activity change, negative = inhibition was -26.7%.
As to `CC1CCC(C(=O)N(c2cc(C#CC(C)(C)C)sc2C(=O)O)C2CCC(O)CC2)CC1` (stereo not given), the Potency result in test [8], in test [9], in [10], in [11] and in test [13] was “inactive” each time.
For `CC(C)c1cc(C(C)C)c(CC(=O)NS(=O)(=O)Oc2c(C(C)C)cccc2C(C)C)c(C(C)C)c1`, the Potency result in test [8], in test [9], in [10], in [11] and in test [13] was “inactive” each time.
Regarding `Cn1cc(-c2ccc3ncc(Cc4ccc5ncccc5c4)n3n2)cn1`, the Potency entry in test [8], in [9], in [10], in test [11], in test [13] and in test [14] was “inactive” each time.
With `Cn1c(=O)c(-c2c(Cl)cccc2Cl)cc2cnc(Nc3cccc(C(=O)O)c3)nc21`, the Potency result in [8], in test [9], in [10], in test [11], in test [13] and in [14] was “inactive” in each case.
Turning to `COc1ccc(S(=O)(=O)Nc2cc(-c3c(O)ccc4ccccc34)c(O)c3ccccc23)cc1`, the Potency result in test [8], in test [9], in test [10], in test [11] and in test [13] was “inactive” in each case.
For `CC(C)(F)C[C@H](N[C@@H](c1ccc(-c2ccc(S(C)(=O)=O)cc2)cc1)C(F)(F)F)C(=O)NC1(C#N)CC1`, the Potency entry in test [8], in [9], in [10], in [11] and in test [13] was “inactive” in each case.

The values above are taken from PubChem BioAssay (NCATS).
